Results on 22 compounds are retold here after ChEMBL document CHEMBL4888484, “Replenishing the malaria drug discovery pipeline: Screening and hit evaluation of the MMV Hit Generation Library 1 (HGL1) against asexual blood stage Plasmodium falciparum ,using a nano luciferase reporter read-out” (2022).

The campaign covered roughly 150,000 compounds. About 540 (0.36%) showed an effect of 50% or more. This is one part of a sample in which strong results are shown more often than they occur.

The test concerns Plasmodium falciparum. In words: Primary screen in NF54 nanoGlo assay, in single point, at 2uM, 72h; a lower Z score goes with more inhibition. The format is functional, Erythrocyte. The following applies: timepoint 72 hour.
The % Inhibition is the drop in the measured response relative to a control, in per cent. For `O=C(Cc1ccc(N(Cc2cccc(F)c2)C(=O)c2cccc(F)c2)cc1)NCCN1CCCC1`, the “% Inhibition” value was 3% and the Z score was determined as -0.41.

For `O=C1C[C@@H](C(=O)N2CC(Cc3ccoc3)C2)NC(=O)N1`, the “% Inhibition” value was -12% and the Z score amounted to 1.39.

As for `FC(F)[C@H](NCc1nnc(C2CC2)s1)c1ccccc1`, the “% Inhibition” value is 2% and the Z score stood at -0.43.

Consider `Cc1cccc(N(CCC#N)C(=O)c2cc3ccccc3c(=O)[nH]2)c1`, for which the “% Inhibition” value is -18% and the Z score was 1.68.

Regarding `COc1ccc(-c2cc3n(n2)C[C@@](C)(C(=O)NCc2ccccc2OC)N(c2cccc(OC)c2)C3=O)cc1`, the “% Inhibition” value was 51% and the Z score is on record as -8.04.

In the case of `CCn1ccc(CNCCNc2ccncc2C)n1`, the “% Inhibition” value was -3% and the Z score was found to be 0.68.

As for `COc1cc(C)c2[nH]c3c(c(=O)c2c1)CN(CC(=O)Nc1ccc(F)c(C)c1)CC3`, the “% Inhibition” value was found to be 43% and the Z score is listed as -1.61.

`O=C(Nc1ccc(Cl)c(N2CCCS2(=O)=O)c1)NC1CCOCC1`: the “% Inhibition” value is -13% and the Z score is 1.52.

On to `O=C(Cn1nnc2ccccc21)N(Cc1cccnc1)C1(C(=O)Nc2ccc3c(c2)OCO3)CCCCC1`, for which the “% Inhibition” value was determined as 36% and the Z score is given as -0.52.

Turning to `CN1CCN(Cc2cc3cc4c(cc3nc2-c2ccc(Cl)cc2)OCO4)CC1=O`, the “% Inhibition” value amounted to 53% and the Z score is recorded as -6.77.

Take `Cc1cccn(CC(=O)N2CCC(=O)[C@@H](C)C2)c1=O`: the “% Inhibition” value was 2% and the Z score turned out to be -0.36.

As to `COc1cccc(C(=O)N2C[C@@H]3CC[C@H]2CN(Cc2c(C)noc2C)C3)c1`, the “% Inhibition” value was found to be 4% and the Z score is -0.53.

Turning to `CN(C)Cc1cc(CN(C)C)c(O)c(CCc2ccccc2)n1`, the “% Inhibition” value was 7% and the Z score is given as -1.36.

Turning to `CCC(=O)Nc1ccc(Oc2c(C)c(C(=O)O)nn2-c2ccccc2CC)c(S(=O)(=O)NCC(C)C)c1`, the “% Inhibition” value turned out to be 97% and the Z score was -9.77.

Turning to `O=C(ON1C(=O)CCC1=O)c1cccc(F)c1`, the “% Inhibition” value is listed as 34% and the Z score is reported as -3.87.

Consider `OC1=Nc2c(ncn2-c2cc(F)cc(F)c2)[C@@H](c2cccnc2)C1`, for which the “% Inhibition” value is on record as 34% and the Z score came to -3.88.

As for `Cc1nc(N2CCCC2C(=O)N2CCC(C(O)Cc3ccccc3)CC2)nc2ccccc12` (centres undefined), the “% Inhibition” value came out at -15% and the Z score is given as 1.71.

Consider `Cc1ccc(-c2nnc(N3CCC4(CCOC4)C3)n2CC2CCCO2)s1` (centres undefined), for which the “% Inhibition” value is listed as -3% and the Z score is listed as 0.32.

`CCn1cc(-c2nc(-c3ccccc3C)no2)c(=O)c2cc(F)c(N3CCCCC3)cc21`: the “% Inhibition” value was 51% and the Z score is reported as -3.9.

With `O=c1[nH]c2ccc(NCc3cc(Cl)ccc3OCc3ccccc3F)cc2[nH]1`, the “% Inhibition” value was 2% and the Z score turned out to be -0.36.

In the case of `CC[n+]1ccc(-c2ncc(-c3ccc(C(C)(C)C)cc3)o2)cc1`, the “% Inhibition” value is recorded as 66% and the Z score is given as -12.84.

`CNc1nc(N2CCOCC2)nc2ccccc12`: the “% Inhibition” value was found to be 2% and the Z score came out at -0.34.
